Measured values taken from PubChem BioAssay (NCATS).
Inconclusive results are not listed. Calls of active or inactive are those of the source. Unless noted, calls follow the shape of the dose curve; as a rule, active = well fitted activation curve with a large enough effect in the main read-out, with a control signal flat (not every such curve was filed as active); inconclusive = small, poorly fitted or top-dose-only effect, or effect the other way, or a change in a side signal; inactive = flat fitted curve, though single readings scatter.

Assays:
[1] = molecular target: Mitogen-activated protein kinase 10 (Mus musculus) (UniProt Q61831); assay: JNK3 AlphaScreen Assay (AID 530; active = well fitted curve in either direction with a large enough effect, not every such curve was filed as active;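 also: kinase came from lysate of stimulated human HepG2 cells; signal reports phosphorylation of biotinylated GST-cJun 1-79 at Ser73 with 10 µM ATP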); conditions: JNK3 lysate, c-Jun phosphorylation; series mostly up to 57.1 µM
Procedure, shortened: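 Compound titrations were preincubated 15 minutes at room temperature with substrate, antibody and pre-activated JNK3-containing HepG2 lysate. Reactions were started with 10 uM ATP and stopped with EDTA-containing bead buffer for AlphaScreen detection.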

[2] = molecular target: 3',5'-cyclic-AMP phosphodiesterase 4B (Homo sapiens) (UniProt Q07343); assay: qHTS Assay for Inhibitors of PDE-IV (AID 607); conditions: HEK293 ACTOne CNG channel cells, membrane potential fluorescence; series mostly up to 22.9 µM
Chain of 3',5'-cyclic-AMP phosphodiesterase 4B (Homo sapiens) (Q07343 whole entry, looked up): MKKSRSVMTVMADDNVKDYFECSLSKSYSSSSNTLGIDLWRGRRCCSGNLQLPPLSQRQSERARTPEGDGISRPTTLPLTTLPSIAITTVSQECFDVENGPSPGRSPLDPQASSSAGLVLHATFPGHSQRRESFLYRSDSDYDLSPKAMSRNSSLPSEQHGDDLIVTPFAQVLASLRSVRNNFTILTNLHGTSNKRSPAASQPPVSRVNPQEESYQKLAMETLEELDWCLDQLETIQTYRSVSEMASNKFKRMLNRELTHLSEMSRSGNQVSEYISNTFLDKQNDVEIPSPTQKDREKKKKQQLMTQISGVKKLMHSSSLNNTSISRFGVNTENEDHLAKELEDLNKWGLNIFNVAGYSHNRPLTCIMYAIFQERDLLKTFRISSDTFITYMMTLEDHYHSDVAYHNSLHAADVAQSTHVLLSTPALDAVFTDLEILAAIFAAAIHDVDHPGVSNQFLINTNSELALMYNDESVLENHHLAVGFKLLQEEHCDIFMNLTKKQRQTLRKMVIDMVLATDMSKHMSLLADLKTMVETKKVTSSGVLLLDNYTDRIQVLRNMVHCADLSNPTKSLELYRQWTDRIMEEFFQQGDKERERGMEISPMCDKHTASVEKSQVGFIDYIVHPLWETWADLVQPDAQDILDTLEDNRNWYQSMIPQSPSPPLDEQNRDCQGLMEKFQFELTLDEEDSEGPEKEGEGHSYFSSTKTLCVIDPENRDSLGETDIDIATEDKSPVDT
Procedure, shortened: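 The readout is membrane depolarisation from a cAMP-sensing CNG channel, detected with a potential dye at ex 535/em 590. Cells were HEK293-derived (endogenous PDE-IV) at 1000 cells/well, titrated up to 22.9 uM final.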

Structure (SMILES) | outcome [1] | outcome [2]
COC(=O)[C@@]1(Cc2ccc(F)cc2)[C@H]2c3cc(C(=O)N(C)C)n(CCF)c3C[C@H]2CN1C(=O)c1ccccc1 | inactive | inactive
COC(=O)[C@@]1(Cc2ccc(OC)cc2)[C@H]2c3cc(C(=O)N(C)C)n(CCc4c[nH]c5ccc(O)cc45)c3C[C@H]2CN1C(=O)c1ccccc1 | inactive | inactive
CS(=O)(=O)c1ccc(CNC(=O)[C@H]2C[C@@H]2[C@H](NP(=O)(c2ccccc2)c2ccccc2)c2ccccc2)cc1 | inactive | inactive
CS(=O)(=O)c1ccc(CNC(=O)[C@@H]2C[C@H]2[C@@H](NP(=O)(c2ccccc2)c2ccccc2)c2ccccc2)cc1 | inactive | inactive
COC(=O)[C@@]1(Cc2ccc(OC)cc2)[C@H]2c3cc(C(=O)N(C)C)n(C)c3C[C@H]2CN1C(=O)c1ccccc1 | inactive | inactive
COC(=O)[C@@]1(Cc2ccc(F)cc2)[C@H]2c3cc(C(=O)N4CCCC4)n(CCc4c[nH]c5cc(F)ccc45)c3C[C@H]2CN1C(=O)c1ccccc1 | inactive | inactive
COC(=O)[C@@]1(Cc2ccc(OC)cc2)[C@H]2c3cc(C(=O)N(C)C)n(Cc4cccc5ccccc45)c3C[C@H]2CN1C(=O)c1ccccc1 | inactive | inactive
COC(=O)[C@@]1(Cc2ccccc2)[C@H]2c3cc(C(=O)N(C)C)n(Cc4ccc(O)c(OC)c4)c3C[C@H]2CN1C(=O)c1ccccc1 | inactive | inactive
COc1ccc(CNC(=O)[C@H](C)[C@H]2C[C@]2(C)[C@H](NC(=O)OCc2ccccc2)c2ccccc2)cc1OC | inactive | inactive
